Assay results as given in the supplement of paper PMC11732987, “Enantioselective OTUD7B fragment discovery through chemoproteomics screening and high-throughput optimisation” (Communications Chemistry, 2025).

Legend:
Assay in all cases: log2 ratio of Biotin-Ahx-Ub-VS probe labelling (fragment/DMSO); higher = less target engagement (more negative = stronger competition), active = hit call of the paper (q ≤ 0.05, log2 ratio ≤ -1)
Settings in all cases: compound concentration: 200 uM; treatment time: 3 h
USP34 = USP34 (UniProt Q70CQ2)
USP34, sequence (Q70CQ2 whole entry, the tested form may be a part): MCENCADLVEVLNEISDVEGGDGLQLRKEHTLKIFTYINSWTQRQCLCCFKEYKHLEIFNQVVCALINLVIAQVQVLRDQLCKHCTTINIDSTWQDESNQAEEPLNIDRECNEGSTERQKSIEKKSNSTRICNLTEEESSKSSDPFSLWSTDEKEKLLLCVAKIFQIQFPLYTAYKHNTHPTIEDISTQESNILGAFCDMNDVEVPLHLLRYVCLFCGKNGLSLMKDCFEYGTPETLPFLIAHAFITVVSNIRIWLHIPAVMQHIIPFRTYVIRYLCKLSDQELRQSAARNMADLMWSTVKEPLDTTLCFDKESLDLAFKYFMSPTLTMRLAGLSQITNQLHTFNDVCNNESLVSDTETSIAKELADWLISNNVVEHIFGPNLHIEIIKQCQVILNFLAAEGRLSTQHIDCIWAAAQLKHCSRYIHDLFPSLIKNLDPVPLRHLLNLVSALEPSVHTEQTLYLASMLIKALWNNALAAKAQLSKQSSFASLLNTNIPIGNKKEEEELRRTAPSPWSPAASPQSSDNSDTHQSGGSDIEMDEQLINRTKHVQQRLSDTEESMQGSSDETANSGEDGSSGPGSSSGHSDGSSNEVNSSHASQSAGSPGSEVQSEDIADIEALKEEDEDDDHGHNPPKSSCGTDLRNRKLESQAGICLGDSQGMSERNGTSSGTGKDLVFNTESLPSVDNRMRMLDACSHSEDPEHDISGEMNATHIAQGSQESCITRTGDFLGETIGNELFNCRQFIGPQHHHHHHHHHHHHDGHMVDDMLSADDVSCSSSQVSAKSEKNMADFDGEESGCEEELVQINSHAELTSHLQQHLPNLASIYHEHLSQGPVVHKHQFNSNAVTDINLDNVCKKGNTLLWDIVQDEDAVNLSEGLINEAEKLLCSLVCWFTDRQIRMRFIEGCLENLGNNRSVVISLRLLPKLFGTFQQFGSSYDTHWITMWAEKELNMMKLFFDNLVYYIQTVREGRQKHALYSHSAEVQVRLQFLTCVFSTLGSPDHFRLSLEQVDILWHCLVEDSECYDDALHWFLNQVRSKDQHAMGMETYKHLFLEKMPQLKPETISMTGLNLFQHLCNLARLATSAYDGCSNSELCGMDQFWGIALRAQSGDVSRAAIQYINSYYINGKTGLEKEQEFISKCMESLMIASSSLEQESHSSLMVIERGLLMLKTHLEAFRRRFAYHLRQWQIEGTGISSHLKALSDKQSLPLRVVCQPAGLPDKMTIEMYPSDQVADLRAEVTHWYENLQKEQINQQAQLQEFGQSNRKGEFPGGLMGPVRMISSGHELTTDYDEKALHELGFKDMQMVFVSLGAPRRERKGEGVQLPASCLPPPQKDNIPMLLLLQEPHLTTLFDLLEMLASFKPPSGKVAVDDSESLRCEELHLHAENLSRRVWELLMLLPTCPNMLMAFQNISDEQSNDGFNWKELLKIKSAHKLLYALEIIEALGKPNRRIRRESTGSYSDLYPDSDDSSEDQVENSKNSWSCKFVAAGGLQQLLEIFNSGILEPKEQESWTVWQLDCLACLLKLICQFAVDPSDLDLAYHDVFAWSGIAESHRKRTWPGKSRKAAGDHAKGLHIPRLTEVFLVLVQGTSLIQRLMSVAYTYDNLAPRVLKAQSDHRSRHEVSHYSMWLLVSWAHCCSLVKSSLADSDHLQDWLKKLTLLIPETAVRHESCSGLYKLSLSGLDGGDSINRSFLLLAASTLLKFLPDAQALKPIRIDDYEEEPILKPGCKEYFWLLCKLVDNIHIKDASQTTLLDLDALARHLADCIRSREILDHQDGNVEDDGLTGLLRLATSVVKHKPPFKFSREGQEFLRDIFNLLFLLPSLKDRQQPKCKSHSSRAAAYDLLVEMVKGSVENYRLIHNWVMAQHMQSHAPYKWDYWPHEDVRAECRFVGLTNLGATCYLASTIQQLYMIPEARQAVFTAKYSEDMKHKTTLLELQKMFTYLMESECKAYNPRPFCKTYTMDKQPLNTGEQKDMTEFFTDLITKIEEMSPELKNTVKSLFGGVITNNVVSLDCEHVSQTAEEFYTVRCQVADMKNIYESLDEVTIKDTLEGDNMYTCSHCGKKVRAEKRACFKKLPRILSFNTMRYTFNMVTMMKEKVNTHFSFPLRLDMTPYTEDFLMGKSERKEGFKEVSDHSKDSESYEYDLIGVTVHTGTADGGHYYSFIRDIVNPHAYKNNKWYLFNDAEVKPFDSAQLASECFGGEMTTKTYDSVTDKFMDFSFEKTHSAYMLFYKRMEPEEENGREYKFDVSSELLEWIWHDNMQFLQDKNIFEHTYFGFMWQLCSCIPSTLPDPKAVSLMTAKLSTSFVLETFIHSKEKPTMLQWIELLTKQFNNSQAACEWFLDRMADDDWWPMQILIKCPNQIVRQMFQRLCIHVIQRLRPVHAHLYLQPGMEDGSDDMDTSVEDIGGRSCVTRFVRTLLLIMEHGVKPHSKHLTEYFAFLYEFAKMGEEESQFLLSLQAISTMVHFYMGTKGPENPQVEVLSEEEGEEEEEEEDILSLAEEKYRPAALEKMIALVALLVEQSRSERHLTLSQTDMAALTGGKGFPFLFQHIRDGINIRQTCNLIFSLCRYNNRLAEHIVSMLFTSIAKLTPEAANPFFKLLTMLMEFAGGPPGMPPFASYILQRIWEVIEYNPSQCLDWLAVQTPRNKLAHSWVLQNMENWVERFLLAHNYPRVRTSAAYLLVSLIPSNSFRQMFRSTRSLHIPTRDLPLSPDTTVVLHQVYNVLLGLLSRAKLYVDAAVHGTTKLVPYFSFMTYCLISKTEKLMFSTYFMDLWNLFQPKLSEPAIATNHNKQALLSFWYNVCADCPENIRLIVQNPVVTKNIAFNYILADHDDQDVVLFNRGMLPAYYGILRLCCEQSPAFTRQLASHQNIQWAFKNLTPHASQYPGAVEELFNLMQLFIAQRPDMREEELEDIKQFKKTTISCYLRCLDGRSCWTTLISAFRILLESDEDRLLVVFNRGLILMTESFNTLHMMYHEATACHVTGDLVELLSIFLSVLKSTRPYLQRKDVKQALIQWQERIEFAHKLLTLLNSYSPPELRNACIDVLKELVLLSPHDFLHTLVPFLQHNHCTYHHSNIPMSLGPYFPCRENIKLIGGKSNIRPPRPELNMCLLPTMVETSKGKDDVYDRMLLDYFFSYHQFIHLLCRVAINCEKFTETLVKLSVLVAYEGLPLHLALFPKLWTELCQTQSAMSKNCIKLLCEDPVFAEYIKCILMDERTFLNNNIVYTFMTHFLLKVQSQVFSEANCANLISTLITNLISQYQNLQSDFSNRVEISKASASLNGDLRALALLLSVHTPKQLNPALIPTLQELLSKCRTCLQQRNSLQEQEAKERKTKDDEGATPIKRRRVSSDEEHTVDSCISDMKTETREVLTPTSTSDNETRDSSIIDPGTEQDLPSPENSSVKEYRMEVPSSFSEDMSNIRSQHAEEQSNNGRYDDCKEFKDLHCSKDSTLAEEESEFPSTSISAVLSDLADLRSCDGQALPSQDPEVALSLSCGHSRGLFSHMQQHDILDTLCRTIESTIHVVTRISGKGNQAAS
Outline: (§1)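 HEK293T lysate in Tris/CHAPS/IGEPAL buffer with protease inhibitors (495 µg per sample) was given fragment at 200 µM or vehicle for 3 h, in triplicate. It then received Biotin-Ahx-Ub-VS at 0.5 µM final for 1 h. Labelled DUBs were NeutrAvidin-enriched, digested with LysC and trypsin, and run by diaPASEF LC-MS/MS. Values are average log2 fragment/vehicle ratios by unpaired t-test on global-median-normalised Spectronaut quantities of proteins with ≥2 unique peptides.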

USP36 = target: T1, USP36 (UniProt Q9P275)
T1 sequence (whole entry): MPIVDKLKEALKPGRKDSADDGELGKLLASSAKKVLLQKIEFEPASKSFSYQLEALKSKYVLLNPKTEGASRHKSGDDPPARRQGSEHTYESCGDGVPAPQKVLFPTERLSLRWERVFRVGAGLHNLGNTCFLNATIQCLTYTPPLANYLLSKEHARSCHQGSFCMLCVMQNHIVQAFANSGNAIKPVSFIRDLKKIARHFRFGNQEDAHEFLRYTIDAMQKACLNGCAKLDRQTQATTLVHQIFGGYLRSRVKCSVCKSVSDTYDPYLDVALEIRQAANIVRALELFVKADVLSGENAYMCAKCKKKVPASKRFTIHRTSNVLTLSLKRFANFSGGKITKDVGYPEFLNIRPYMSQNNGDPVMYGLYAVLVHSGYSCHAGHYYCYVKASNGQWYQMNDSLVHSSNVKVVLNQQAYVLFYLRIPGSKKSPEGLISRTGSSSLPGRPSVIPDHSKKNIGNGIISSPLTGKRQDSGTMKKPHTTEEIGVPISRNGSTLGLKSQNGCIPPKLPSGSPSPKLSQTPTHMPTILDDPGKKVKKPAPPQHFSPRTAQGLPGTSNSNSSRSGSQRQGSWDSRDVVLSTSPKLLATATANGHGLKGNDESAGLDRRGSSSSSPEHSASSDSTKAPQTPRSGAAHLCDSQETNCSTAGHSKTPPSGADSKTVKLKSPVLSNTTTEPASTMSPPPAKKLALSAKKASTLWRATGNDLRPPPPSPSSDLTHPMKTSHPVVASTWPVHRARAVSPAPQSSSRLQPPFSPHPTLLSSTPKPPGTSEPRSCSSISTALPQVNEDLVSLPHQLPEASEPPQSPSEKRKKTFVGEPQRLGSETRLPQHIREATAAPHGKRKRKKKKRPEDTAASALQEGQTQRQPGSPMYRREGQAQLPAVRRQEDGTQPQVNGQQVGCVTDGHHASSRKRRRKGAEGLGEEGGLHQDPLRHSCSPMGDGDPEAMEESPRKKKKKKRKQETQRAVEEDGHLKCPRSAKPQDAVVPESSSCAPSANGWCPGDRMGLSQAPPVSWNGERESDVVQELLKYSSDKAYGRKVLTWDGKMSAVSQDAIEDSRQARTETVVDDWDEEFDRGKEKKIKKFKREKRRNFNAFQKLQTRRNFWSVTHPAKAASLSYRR
Outline: as §1

USP38 = target: T2, USP38 (UniProt Q8NB14)
T2 sequence (whole entry): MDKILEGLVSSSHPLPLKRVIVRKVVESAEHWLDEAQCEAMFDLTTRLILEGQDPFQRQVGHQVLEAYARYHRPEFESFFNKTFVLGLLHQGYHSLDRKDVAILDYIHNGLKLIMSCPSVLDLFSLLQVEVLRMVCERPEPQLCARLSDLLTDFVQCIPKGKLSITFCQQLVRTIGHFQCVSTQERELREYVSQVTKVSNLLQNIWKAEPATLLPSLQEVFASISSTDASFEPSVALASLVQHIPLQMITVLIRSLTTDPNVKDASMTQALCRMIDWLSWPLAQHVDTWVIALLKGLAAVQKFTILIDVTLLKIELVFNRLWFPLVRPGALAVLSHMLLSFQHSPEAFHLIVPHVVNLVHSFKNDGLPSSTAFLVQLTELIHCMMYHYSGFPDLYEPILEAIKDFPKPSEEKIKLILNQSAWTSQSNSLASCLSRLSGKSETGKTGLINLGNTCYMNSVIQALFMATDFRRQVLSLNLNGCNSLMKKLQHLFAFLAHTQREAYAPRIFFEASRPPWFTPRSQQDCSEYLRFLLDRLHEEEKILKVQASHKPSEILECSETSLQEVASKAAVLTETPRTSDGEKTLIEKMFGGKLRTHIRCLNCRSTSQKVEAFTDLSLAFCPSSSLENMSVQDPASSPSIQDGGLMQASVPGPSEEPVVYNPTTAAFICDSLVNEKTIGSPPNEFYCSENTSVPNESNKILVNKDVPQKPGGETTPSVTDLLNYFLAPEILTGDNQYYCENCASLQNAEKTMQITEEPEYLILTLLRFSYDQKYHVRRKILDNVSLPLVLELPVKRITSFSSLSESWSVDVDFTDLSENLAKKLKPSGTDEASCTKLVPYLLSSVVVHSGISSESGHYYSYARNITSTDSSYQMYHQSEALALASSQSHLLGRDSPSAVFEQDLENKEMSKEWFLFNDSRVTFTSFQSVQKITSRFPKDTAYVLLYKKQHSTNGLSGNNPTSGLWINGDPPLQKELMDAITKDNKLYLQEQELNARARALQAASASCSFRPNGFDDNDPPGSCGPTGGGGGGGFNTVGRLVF
Outline: as §1

USP39 = target: T3, USP39 (UniProt Q53GS9)
T3 sequence (whole entry): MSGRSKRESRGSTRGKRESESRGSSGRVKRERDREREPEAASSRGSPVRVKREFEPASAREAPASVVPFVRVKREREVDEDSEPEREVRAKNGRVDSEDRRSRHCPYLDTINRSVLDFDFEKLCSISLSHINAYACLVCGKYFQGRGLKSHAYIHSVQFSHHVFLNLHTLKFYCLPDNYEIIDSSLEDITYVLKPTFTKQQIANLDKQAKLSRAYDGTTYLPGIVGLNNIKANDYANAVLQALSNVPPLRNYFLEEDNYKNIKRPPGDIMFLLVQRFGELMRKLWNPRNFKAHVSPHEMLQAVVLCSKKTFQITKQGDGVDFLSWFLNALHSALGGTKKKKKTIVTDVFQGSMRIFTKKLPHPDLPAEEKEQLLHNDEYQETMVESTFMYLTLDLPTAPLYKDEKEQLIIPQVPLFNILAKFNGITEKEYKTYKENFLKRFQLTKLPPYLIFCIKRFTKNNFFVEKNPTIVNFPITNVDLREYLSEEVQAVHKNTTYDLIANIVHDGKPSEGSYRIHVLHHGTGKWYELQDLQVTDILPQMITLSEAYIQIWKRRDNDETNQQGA
Outline: as §1

USP4 = target: T4, USP4 (UniProt Q13107)
T4 sequence (whole entry): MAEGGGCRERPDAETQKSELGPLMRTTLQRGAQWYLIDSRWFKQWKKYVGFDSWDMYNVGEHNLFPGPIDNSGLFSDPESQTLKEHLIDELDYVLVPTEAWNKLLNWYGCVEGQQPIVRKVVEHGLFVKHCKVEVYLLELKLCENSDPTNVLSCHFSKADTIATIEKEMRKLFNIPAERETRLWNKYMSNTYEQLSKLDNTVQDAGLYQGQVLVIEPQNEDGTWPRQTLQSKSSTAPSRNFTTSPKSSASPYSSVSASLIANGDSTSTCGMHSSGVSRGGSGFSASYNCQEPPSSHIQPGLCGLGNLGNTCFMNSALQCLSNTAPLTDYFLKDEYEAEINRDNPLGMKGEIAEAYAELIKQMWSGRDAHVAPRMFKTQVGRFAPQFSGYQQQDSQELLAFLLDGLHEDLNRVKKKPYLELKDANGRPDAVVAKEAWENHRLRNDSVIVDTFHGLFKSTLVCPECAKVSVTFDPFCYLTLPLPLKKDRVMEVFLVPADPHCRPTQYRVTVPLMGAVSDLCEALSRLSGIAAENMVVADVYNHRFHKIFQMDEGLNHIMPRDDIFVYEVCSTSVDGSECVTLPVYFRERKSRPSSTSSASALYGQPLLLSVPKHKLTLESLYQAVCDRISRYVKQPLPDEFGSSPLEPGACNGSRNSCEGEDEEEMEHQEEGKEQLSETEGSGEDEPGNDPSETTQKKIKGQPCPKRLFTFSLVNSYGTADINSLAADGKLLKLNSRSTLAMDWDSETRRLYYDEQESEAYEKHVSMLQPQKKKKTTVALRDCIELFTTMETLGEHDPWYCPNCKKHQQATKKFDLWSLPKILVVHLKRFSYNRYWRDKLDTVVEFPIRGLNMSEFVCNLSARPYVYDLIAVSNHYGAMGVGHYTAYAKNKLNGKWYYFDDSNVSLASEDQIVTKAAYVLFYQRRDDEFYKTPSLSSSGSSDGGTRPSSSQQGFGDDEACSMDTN
Outline: as §1

Measured: log2 ratio of Biotin-Ahx-Ub-VS probe labelling

O=C(CCl)NCC1(c2ccccc2)CC1
inactive: USP34 -0.227 | USP36 -0.0695 | USP38 0.127 | USP39 -0.168 | USP4 -0.0752
